Measurements from PubChem BioAssay (NCI).
About 83,000 compounds went through this panel and 20% of them were active in at least one assay; those are over-represented in the sample as a whole.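 Single-dose data. Exposure time 48 hours. Values below 10 considered active.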 Activity calls are given as the source filed them.

What was measured:
Experiment in all cases: NCI-60 one-dose screen, 48 h (100 = growth as untreated, 0 = no growth, -100 = all killed)
Settings in all cases: 10 µM unless noted
NCI-H23 lung = system: NCI-H23 lung
NCI-H226 lung = system: NCI-H226 lung
NCI-H322M lung = system: NCI-H322M lung
HOP-62 NSCLC = system: HOP-62 NSCLC
NCI-H460 lung = system: NCI-H460 lung
HOP-92 NSCLC = system: HOP-92 NSCLC
NCI-H522 lung = system: NCI-H522 lung
A549/ATCC NSCLC = system: A549/ATCC NSCLC
786-0 renal = system: 786-0 renal
COLO 205 colon = system: COLO 205 colon
DU-145 prostate = system: DU-145 prostate
K-562 leukemia = system: K-562 leukemia
MALME-3M melanoma = system: MALME-3M melanoma
MDA-MB-231 breast = system: MDA-MB-231 breast
RXF 393 renal = system: RXF 393 renal
SF-268 CNS = system: SF-268 CNS
SF-539 CNS = system: SF-539 CNS
UACC-257 melanoma = system: UACC-257 melanoma
M14 melanoma = system: M14 melanoma
SF-295 CNS = system: SF-295 CNS

Measured: growth

O=C(Nc1cccc(-n2cc(-c3ccncc3)c(-c3ccc(Cl)c(O)c3)n2)c1)c1ccc(N2CCOCC2)c(C(F)(F)F)c1
inactive: NCI-H23 lung 61.3% | NCI-H226 lung 107% | NCI-H322M lung 82.1% | HOP-62 NSCLC 40.4% | HOP-92 NSCLC 10.2% | NCI-H522 lung 39.6% | A549/ATCC NSCLC 31.4% | 786-0 renal 59.6% | COLO 205 colon 96.1% | DU-145 prostate 52.7% | MALME-3M melanoma 10.7% | MDA-MB-231 breast 23.4% | SF-268 CNS 55.5% | SF-539 CNS 41.6% | UACC-257 melanoma 38.9% | M14 melanoma 22.7%
active: NCI-H460 lung 5.81% | K-562 leukemia 7.96% | RXF 393 renal -26%

O=C(Nc1cccc(-n2cc(-c3ccncc3)c(-c3ccc(Cl)c(O)c3)n2)c1)Nc1ccc(Cl)c(Cl)c1
active: NCI-H460 lung 6.5% | HOP-92 NSCLC -20.2% | NCI-H522 lung -6.8% | A549/ATCC NSCLC 4.51% | MDA-MB-231 breast -0.72% | RXF 393 renal 4.46% | UACC-257 melanoma -17.3%
inactive: NCI-H23 lung 13.5% | NCI-H226 lung 24.7% | NCI-H322M lung 40.6% | HOP-62 NSCLC 34.4% | 786-0 renal 30.1% | COLO 205 colon 30.2% | DU-145 prostate 25.9% | K-562 leukemia 11.4% | MALME-3M melanoma 10.3% | SF-268 CNS 29.1% | SF-539 CNS 37% | M14 melanoma 17.2%

Cc1ccc(S(=O)(=O)NCCNc2nccc(-c3c(-c4ccc(O)cc4)nc4sccn34)n2)cc1
inactive: NCI-H23 lung 95.1% | NCI-H226 lung 98.8% | NCI-H322M lung 110% | HOP-62 NSCLC 113% | NCI-H460 lung 106% | HOP-92 NSCLC 101% | NCI-H522 lung 84% | A549/ATCC NSCLC 94.1% | 786-0 renal 97.3% | COLO 205 colon 104% | DU-145 prostate 102% | K-562 leukemia 81.7% | MALME-3M melanoma 95.6% | MDA-MB-231 breast 97.7% | RXF 393 renal 92.2% | SF-268 CNS 95.6% | SF-539 CNS 107% | UACC-257 melanoma 108% | M14 melanoma 93.3%

COc1cc(/C=C/C(=O)c2cccc(-n3cc(-c4cc(OC)c(OC)c(OC)c4)[nH]c3=O)c2)cc(OC)c1OC
inactive: NCI-H226 lung 58% | NCI-H322M lung 46% | HOP-62 NSCLC 42.9% | A549/ATCC NSCLC 35.1% | 786-0 renal 19% | DU-145 prostate 12.5% | MALME-3M melanoma 28.9% | MDA-MB-231 breast 35.4% | SF-268 CNS 20.9% | UACC-257 melanoma 37.2%
active: NCI-H23 lung 6.11% | NCI-H460 lung -1.97% | HOP-92 NSCLC -12.2% | NCI-H522 lung -66.8% | COLO 205 colon -36.1% | K-562 leukemia 0.136% | RXF 393 renal -79.5% | SF-539 CNS -86.1% | M14 melanoma -0.87%

O=C(/C=C/c1c[nH]c2ccccc12)c1ccc(O)c(CN2CCN(c3ccc(F)cc3)CC2)c1
inactive: NCI-H23 lung 99.8% | NCI-H226 lung 100% | NCI-H322M lung 103% | HOP-62 NSCLC 95.9% | NCI-H460 lung 106% | HOP-92 NSCLC 95.5% | NCI-H522 lung 102% | A549/ATCC NSCLC 99.5% | 786-0 renal 103% | COLO 205 colon 109% | DU-145 prostate 107% | K-562 leukemia 103% | MALME-3M melanoma 101% | MDA-MB-231 breast 98.7% | RXF 393 renal 108% | SF-268 CNS 94% | SF-539 CNS 98.3% | UACC-257 melanoma 115% | M14 melanoma 99.4%

O=C(Nc1cccc(-n2cc(-c3ccncc3)c(-c3ccc(Cl)c(O)c3)n2)c1)Nc1cccc(C(F)(F)F)c1
inactive: NCI-H23 lung 14.6% | NCI-H226 lung 35.1% | NCI-H322M lung 48.2% | HOP-62 NSCLC 38.1% | 786-0 renal 34.4% | COLO 205 colon 94.2% | DU-145 prostate 23.1% | K-562 leukemia 13.4% | MDA-MB-231 breast 21.3% | RXF 393 renal 31.3% | SF-268 CNS 28.5% | SF-539 CNS 38.5% | M14 melanoma 16.6%
active: NCI-H460 lung 7.29% | HOP-92 NSCLC -17.7% | NCI-H522 lung -10.8% | A549/ATCC NSCLC 5.74% | MALME-3M melanoma 1.16% | UACC-257 melanoma -11.6%

COc1cc(/C=C/C(=O)c2ccc(Nc3ncnc4cc(OC)c(OC)cc34)cc2)cc(OC)c1
inactive: NCI-H23 lung 94.7% | NCI-H226 lung 113% | NCI-H322M lung 105% | HOP-62 NSCLC 116% | NCI-H460 lung 109% | HOP-92 NSCLC 76.4% | NCI-H522 lung 92.4% | A549/ATCC NSCLC 84.9% | 786-0 renal 92.3% | COLO 205 colon 117% | DU-145 prostate 115% | K-562 leukemia 41.3% | MALME-3M melanoma 118% | MDA-MB-231 breast 104% | SF-268 CNS 98.4% | SF-295 CNS 93.3% | SF-539 CNS 101% | UACC-257 melanoma 95.1% | M14 melanoma 112%

COc1cc(-c2nn(-c3cccc(NC(=O)Nc4cccc(C(F)(F)F)c4)c3)cc2-c2ccncc2)ccc1Cl
active: NCI-H23 lung -12.4% | NCI-H226 lung 4.3% | HOP-62 NSCLC -29.8% | NCI-H460 lung -7.91% | HOP-92 NSCLC -33.6% | NCI-H522 lung -30.8% | A549/ATCC NSCLC -14% | 786-0 renal -15% | COLO 205 colon -88.9% | DU-145 prostate 9.75% | K-562 leukemia 1.6% | MALME-3M melanoma -32.1% | MDA-MB-231 breast -28.8% | RXF 393 renal -69.8% | SF-268 CNS 2.35% | SF-539 CNS -34.2% | UACC-257 melanoma -52.9% | M14 melanoma -61.5%
inactive: NCI-H322M lung 21.7%

COc1cc(-c2nn(-c3cccc(NC(=O)Nc4ccc(Cl)c(Cl)c4)c3)cc2-c2ccncc2)ccc1Cl
active: NCI-H23 lung 1.67% | NCI-H226 lung 9.61% | NCI-H460 lung 2.32% | HOP-92 NSCLC -34.3% | NCI-H522 lung -14.7% | A549/ATCC NSCLC -5.88% | COLO 205 colon -80.4% | K-562 leukemia 3.63% | MALME-3M melanoma -19.9% | MDA-MB-231 breast -40.1% | RXF 393 renal -22.8% | UACC-257 melanoma -36.6% | M14 melanoma 0.293%
inactive: NCI-H322M lung 38.8% | HOP-62 NSCLC 10.2% | 786-0 renal 15.3% | DU-145 prostate 20% | SF-268 CNS 17.9% | SF-539 CNS 12.3%

CC(C)(C)NCCC(O)c1cc2c(Cl)cc(Cl)cc2c2cc(C(F)(F)F)ccc12 (stereo not given)
active: NCI-H23 lung -78.6% | NCI-H226 lung -73.8% | NCI-H322M lung -54.2% | HOP-62 NSCLC -87.1% | NCI-H460 lung -73.6% | HOP-92 NSCLC -62.1% | NCI-H522 lung -81.8% | A549/ATCC NSCLC -88.2% | 786-0 renal -65.5% | COLO 205 colon -87.3% | DU-145 prostate -95.1% | K-562 leukemia -72.2% | MALME-3M melanoma -53.3% | MDA-MB-231 breast -74.4% | RXF 393 renal -95.9% | SF-268 CNS -88.6% | SF-539 CNS -82.2% | UACC-257 melanoma -81.7% | M14 melanoma -77.4%

O=C(Nc1cccc(-n2cc(-c3ccncc3)c(-c3ccc(Cl)c(O)c3)n2)c1)Nc1ccc(Cl)c(C(F)(F)F)c1
active: NCI-H23 lung -25.8% | NCI-H226 lung 3.43% | HOP-62 NSCLC -17% | NCI-H460 lung -43.7% | HOP-92 NSCLC -30.7% | NCI-H522 lung -30% | A549/ATCC NSCLC -21.3% | 786-0 renal 4.7% | COLO 205 colon -60.2% | DU-145 prostate -17% | K-562 leukemia -20.8% | MALME-3M melanoma -16.6% | MDA-MB-231 breast -36.4% | RXF 393 renal -76% | SF-268 CNS -34.5% | SF-539 CNS -26.1% | UACC-257 melanoma -54% | M14 melanoma -25.5%
inactive: NCI-H322M lung 24.7%

O=S(=O)(NCCNc1nccc(-c2c(-c3cccc(O)c3)nc3sccn23)n1)c1ccc(F)cc1
active: UACC-257 melanoma -0.678%
inactive: NCI-H23 lung 87% | NCI-H226 lung 91.8% | NCI-H322M lung 90.4% | HOP-62 NSCLC 103% | NCI-H460 lung 67.3% | HOP-92 NSCLC 92.8% | NCI-H522 lung 64.4% | A549/ATCC NSCLC 52% | 786-0 renal 77% | COLO 205 colon 37.6% | DU-145 prostate 78.6% | K-562 leukemia 47.8% | MALME-3M melanoma 18.3% | MDA-MB-231 breast 77.6% | RXF 393 renal 52.5% | SF-268 CNS 73.3% | SF-539 CNS 96.5% | M14 melanoma 27.3%

COc1cc(-c2nn(-c3cccc(NC(=O)Nc4ccc(Cl)c(C(F)(F)F)c4)c3)cc2-c2ccncc2)ccc1Cl
active: NCI-H23 lung 5.69% | HOP-62 NSCLC 5.4% | NCI-H460 lung 1.7% | HOP-92 NSCLC -37.5% | NCI-H522 lung -13.9% | A549/ATCC NSCLC -10.4% | COLO 205 colon -91.6% | K-562 leukemia 3.8% | MALME-3M melanoma -14.9% | MDA-MB-231 breast -52.4% | RXF 393 renal -27.8% | SF-539 CNS 6.56% | UACC-257 melanoma -37.6% | M14 melanoma -11.6%
inactive: NCI-H226 lung 12.1% | NCI-H322M lung 32.3% | 786-0 renal 15.1% | DU-145 prostate 20.3% | SF-268 CNS 13.8%

O=c1c2sc3ncccc3c2nnn1-c1ccccc1
inactive: NCI-H23 lung 99.1% | NCI-H226 lung 100% | NCI-H322M lung 114% | HOP-62 NSCLC 105% | NCI-H460 lung 106% | HOP-92 NSCLC 97.5% | NCI-H522 lung 111% | A549/ATCC NSCLC 102% | 786-0 renal 100% | COLO 205 colon 114% | DU-145 prostate 115% | K-562 leukemia 93.3% | MALME-3M melanoma 105% | MDA-MB-231 breast 97.2% | RXF 393 renal 101% | SF-268 CNS 102% | SF-539 CNS 102% | UACC-257 melanoma 102% | M14 melanoma 108%

C=CCSc1n[nH]c(-c2cccs2)n1
inactive: NCI-H23 lung 104% | NCI-H226 lung 99.4% | NCI-H322M lung 110% | HOP-62 NSCLC 94.3% | NCI-H460 lung 107% | HOP-92 NSCLC 94.7% | NCI-H522 lung 92% | A549/ATCC NSCLC 98.8% | 786-0 renal 95.9% | COLO 205 colon 137% | DU-145 prostate 121% | K-562 leukemia 85.6% | MALME-3M melanoma 110% | MDA-MB-231 breast 121% | SF-268 CNS 111% | SF-295 CNS 106% | SF-539 CNS 98.3% | UACC-257 melanoma 76.4% | M14 melanoma 104%
